Data on 6 compounds can be found in PubChem BioAssay (EPA / NIEHS).

Experiment [1] has as its target human Androgen Receptor (AR), AR (gene 367) (UniProt P10275). Put plainly: ATG_hAR_XSP1: Attagene TRANS-FACTORIAL Multi-Species (XSP1) HepG2 Assay for human Androgen Receptor (AR) (AID 2283785).
The target of experiment [2] is T1, Thyroid hormone receptor alpha (Rattus norvegicus) + Thyroid hormone receptor beta (Rattus norvegicus) (UniProt P18113+P63059). Put plainly: TOX21_TR_LUC_GH3_Antagonist_Followup: Tox21 GH3 Thyroid Hormone Receptor Antagonism Luciferase Follow-Up Assay (AID 2283942). The procedure, abridged:
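In a GH3 luciferase reporter line, test chemicals spanning 92 uM to 5nM final are co-incubated 24 h with 1.0 nM T3. Activity is expressed as relative luminescence units and analysed relative to DMSO.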

The target in the next experiment is THRA (gene 7067) (UniProt P10827). Briefly: TOX21_TRA_COA_Antagonist_Followup_ratio: Tox21 Thyroid Hormone Receptor alpha Antagonism through Coactivator Recruitment Follow-Up Assay, Ratio (AID 2283953). The procedure, abridged: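 We measured antagonism of T3-type coactivator recruitment using a TR-FRET ratio (emission 520 and 495 nm) between a Tb-labelled anti-GST antibody on TRα LBD (2.5 nM) and SRC-2 peptide (200 nM). Activity was scaled between DMSO and T3 wells.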

Experiment [3] addresses Retinoic acid receptor RXR-alpha (Homo sapiens) (UniProt P19793). Briefly: TOX21_TR_RXR_BLA_Antagonist_Followup_ratio: Tox21 Thyroid Hormone Receptor beta Retinoid X Receptor alpha (RXRa) Antagonism Beta-lactamase (BLA) Follow-Up Assay, Ratio (AID 2283972). The procedure, abridged:
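Compounds were tested in triplicate at 11 concentrations on RXRa-bla HEK293T cells for 16 h. Substrate cleavage ratio, normalized to DMSO, gave the endpoint.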

In experiment [4] the target is T1, Thyroid hormone receptor alpha (Rattus norvegicus) + Thyroid hormone receptor beta (Rattus norvegicus). Put plainly: TOX21_TR_LUC_GH3_Agonist_Followup: Tox21 GH3 Thyroid Hormone Receptor Agonism Luciferase Follow-Up Assay (AID 2283939). Summed up: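 Agonist-mode confirmatory run: 15 concentrations (5 nM to 92 uM final) on GH3 rat pituitary cells, 24 h at 37C/5% CO2, T3 as positive control. Luminescence read with ONE-Glo after 30 min.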

Experiment [5] in a line: TOX21_TR_RXR_BLA_Agonist_Followup_viability: Viability Assessment in the Tox21 Thyroid Hormone Receptor beta Retinoid X Receptor alpha (RXRa) Agonism Beta-lactamase (BLA) Follow-Up Assay (AID 2283970). Summed up: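 Luminescent ATP read (CellTiter-Glo) after 16h exposure of RXRa-UAS-bla HEK293T cells at 37C/5% CO2. Activity normalized to DMSO; signal loss scored as reduced viability.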

Experiment [6] in a line: CCTE_Simmons_CellTiterGLO_HEK293T: Viability Assessment in CCTE's Assays for Thyroperoxidase (TPO) Inhibition, Simmons Lab (AID 2283665). Summed up: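 ATP depletion measured in HEK293T cells after 24 h dosing (8 concentrations, 5 nM–87.5 uM final; DMSO 0.5%) using CellTiter-Glo luminescence; curves fit for loss of signal against DMSO baseline.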
On the technique in general: Cellular ATP, detected with luciferase, serves as a proxy for viable cell number.

Experiment [7] is described as follows: CCTE_Shafer_MEA_acute_AB: CCTE's Alamar Blue Assay for Cytotoxicity in the Neural Acute Assay, Shafer Lab (AID 2284069).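 Also: active compounds lower the viability signal compared with DMSO wells.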 Summed up:
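Cytotoxicity endpoint for acute MEA exposures of primary rat cortical neurons on day 13 or 15. Resazurin reduction is read fluorescently at 544/590 nm, with DMSO as the negative-control baseline.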
A general note: The colour change of resazurin is a common sign of viable cells or microbes.

A short description of experiment [8]: CCTE_Deisenroth_AIME_96WELL_CTox_Active: Cytotoxicity Assessment (CTOX) in CCTE's 96-well Estrogen Receptor Transactivation Assay with AIME metabolic competence (metabolism positive), Deisenroth Lab (AID 2284028). Summed up:
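Cytotoxicity in VM7Luc4E2 breast cells after 24 h exposure to medium from a 2 h metabolic pre-incubation with induced rat hepatic S9 in alginate microspheres; fluorescent live-cell protease readout, 10-point series 0.002–200 uM, n=4.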

Experiment [9] is described as follows: CCTE_Deisenroth_AIME_96WELL_CTox_Inactive: Cytotoxicity Assessment (CTOX) in CCTE's 96-well Estrogen Receptor Transactivation Assay without AIME metabolic competence (metabolism negative), Deisenroth Lab (AID 2284029). Here is the method:
CCTE_Deisenroth_AIME_96WELL (AIME metabolism assay) is a cell-based, single-readout assay that uses VM7Luc4E2, a human mammary gland/breast cell line, with measurements taken at 24 hour after chemical dosing in a 96-well plate.CCTE_Deisenroth_AIME_96WELL_CTox_Inactive is one of four assay components measured or calculated from the CCTE_Deisenroth_AIME_96WELL assay. It is designed to make measurements of a protease substrate, a type of viability indicator, as detected with substrate cleavage to a fluorescent probe in living cells.CCTE_Deisenroth_AIME_96WELL_CTox_Inactive is a component of the CCTE_Deisenroth_AIME_96WELL assay that measures the effect of retroftting the VM7Luc ERTA assay with the Alginate Immobolization of Metabolic Enzymes (AIME) metabolism method. AIME is optimized to impart phase I hepatic metabolism using phenobarbital/beta-naphthoflavone induced hepatic S9 from male Sprague Dawley rats. Parent chemicals are incubated for 2 hours in the AIME assay prior to transfer to the VM7Luc ERTA assay plate. […] This endpoint evaluates cytotoxicity in metabolism negative mode. Using a type of flourescent probe in VM7Luc cells, loss-of-signal activity can be used to understand loss of viability. This assay endpoint, CCTE_Deisenroth_AIME_96WELL_CTox_Inactive, was analyzed with bidirectional fitting in the ERTA assay. […]

Inconclusive results are not listed. Calls of active or inactive are those of the source. The calls were made as follows: active = hit-call score of the fitted dose curve at least 0.9, where 1 is the maximum; inconclusive = response in the unintended direction; inactive = score below 0.9.

Sequence of human Androgen Receptor (AR), AR (gene 367) (P10275 whole entry, looked up): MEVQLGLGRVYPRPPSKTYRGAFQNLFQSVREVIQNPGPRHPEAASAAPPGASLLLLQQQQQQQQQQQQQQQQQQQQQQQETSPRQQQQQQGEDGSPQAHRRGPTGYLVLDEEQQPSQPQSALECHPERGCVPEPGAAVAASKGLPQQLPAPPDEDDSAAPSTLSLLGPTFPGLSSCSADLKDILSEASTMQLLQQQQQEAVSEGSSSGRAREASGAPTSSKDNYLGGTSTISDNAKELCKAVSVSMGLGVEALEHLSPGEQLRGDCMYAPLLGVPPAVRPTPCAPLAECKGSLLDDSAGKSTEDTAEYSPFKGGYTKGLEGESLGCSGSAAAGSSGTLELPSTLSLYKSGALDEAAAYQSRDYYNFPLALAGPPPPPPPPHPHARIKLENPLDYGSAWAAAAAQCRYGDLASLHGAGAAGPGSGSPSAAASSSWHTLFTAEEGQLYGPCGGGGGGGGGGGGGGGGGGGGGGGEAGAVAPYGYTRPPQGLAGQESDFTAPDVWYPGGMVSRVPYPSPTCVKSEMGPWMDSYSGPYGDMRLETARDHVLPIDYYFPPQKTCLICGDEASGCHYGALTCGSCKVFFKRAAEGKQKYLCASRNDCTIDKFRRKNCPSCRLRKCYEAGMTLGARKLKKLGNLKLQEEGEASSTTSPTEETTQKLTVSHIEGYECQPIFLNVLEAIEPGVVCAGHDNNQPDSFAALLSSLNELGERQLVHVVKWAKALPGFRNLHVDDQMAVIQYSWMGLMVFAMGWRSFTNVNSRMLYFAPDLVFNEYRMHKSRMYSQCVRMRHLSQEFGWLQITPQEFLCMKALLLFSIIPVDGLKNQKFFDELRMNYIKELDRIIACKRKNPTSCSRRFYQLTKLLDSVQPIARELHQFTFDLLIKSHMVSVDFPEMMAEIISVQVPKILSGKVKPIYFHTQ
Sequence of THRA (gene 7067) (P10827 whole entry, looked up, the tested form may be a part): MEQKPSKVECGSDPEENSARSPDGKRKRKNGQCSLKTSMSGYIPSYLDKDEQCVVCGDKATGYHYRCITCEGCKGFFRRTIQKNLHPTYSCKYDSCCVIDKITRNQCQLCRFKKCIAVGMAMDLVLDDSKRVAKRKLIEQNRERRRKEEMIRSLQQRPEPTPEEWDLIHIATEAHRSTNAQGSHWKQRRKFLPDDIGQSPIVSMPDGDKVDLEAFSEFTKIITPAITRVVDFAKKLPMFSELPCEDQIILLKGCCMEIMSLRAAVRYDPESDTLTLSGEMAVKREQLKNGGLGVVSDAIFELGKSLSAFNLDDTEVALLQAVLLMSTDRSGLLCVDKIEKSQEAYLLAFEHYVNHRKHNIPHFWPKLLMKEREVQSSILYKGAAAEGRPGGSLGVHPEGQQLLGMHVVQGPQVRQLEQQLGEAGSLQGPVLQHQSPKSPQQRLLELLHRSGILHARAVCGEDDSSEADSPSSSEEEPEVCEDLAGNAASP
Sequence of Retinoic acid receptor RXR-alpha (Homo sapiens) (P19793 whole entry, looked up): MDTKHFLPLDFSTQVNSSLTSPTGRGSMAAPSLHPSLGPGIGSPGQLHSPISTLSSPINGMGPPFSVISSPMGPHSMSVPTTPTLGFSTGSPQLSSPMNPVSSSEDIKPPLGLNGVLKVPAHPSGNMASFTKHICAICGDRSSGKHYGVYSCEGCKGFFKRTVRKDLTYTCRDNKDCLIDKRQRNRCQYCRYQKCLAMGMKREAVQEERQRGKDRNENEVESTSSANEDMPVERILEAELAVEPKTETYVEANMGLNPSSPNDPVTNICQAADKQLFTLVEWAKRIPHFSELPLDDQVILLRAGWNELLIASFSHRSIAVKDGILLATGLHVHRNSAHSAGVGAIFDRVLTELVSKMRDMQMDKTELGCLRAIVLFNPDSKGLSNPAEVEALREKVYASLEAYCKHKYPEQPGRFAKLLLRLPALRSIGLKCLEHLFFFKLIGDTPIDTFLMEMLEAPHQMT
T1 sequence (P63059 whole entry, looked up): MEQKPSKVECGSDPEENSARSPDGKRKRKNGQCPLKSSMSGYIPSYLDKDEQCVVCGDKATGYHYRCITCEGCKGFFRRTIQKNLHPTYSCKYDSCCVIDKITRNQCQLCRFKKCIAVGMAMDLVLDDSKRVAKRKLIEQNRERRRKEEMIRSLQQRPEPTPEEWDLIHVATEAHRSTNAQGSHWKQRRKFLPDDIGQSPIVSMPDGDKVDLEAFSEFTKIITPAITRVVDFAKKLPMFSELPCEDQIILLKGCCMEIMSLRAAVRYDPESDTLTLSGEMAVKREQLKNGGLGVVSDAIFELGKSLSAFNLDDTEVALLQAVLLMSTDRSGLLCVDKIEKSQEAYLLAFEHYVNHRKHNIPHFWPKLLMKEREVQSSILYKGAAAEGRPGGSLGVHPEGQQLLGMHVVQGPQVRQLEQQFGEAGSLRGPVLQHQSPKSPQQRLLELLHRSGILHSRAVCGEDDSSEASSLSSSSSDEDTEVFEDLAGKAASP
T1 sequence (P18113 whole entry, looked up): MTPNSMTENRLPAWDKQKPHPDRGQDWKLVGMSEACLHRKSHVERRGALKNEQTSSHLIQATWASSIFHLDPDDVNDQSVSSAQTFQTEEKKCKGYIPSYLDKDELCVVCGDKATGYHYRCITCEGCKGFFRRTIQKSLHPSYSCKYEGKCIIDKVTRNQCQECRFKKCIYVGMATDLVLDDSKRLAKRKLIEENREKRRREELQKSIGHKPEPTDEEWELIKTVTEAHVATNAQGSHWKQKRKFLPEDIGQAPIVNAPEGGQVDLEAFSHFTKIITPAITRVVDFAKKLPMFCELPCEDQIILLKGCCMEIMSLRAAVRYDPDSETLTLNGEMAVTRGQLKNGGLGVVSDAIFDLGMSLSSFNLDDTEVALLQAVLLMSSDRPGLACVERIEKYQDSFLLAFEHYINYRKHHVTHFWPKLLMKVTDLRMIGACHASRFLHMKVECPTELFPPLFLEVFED

As for `CC1(C)C(C=C(Cl)Cl)C1C(=O)OCc1cccc(Oc2ccccc2)c1` (stereo not given), the call in experiment [1] was inactive.
For `CC[n+]1ccccc1`, the result (in experiment [2]; in the experiment with THRA (gene 7067); in [3]) was inactive.
Turning to `O=C(O)CCCCCCNC1c2ccccc2CCc2ccccc21`, the outcome in experiment [4] and in experiment [5] was inactive.
Consider `Cc1ccc2cc3c(ccc4ccccc43)c3c2c1CC3`, for which, in [6], the compound was classed as inactive.
`CP(=O)(O)CCC(N)C(=O)O` (stereo not given): in experiment [7], the result was inactive.
For `CCC(C)(C)c1cc(-n2nc3ccccc3n2)c(O)c(C(C)(C)CC)c1`, the compound was called inactive in experiment [8] and in [9].
